Molecules are shown by their SMILES. About 680 (0.19%) of roughly 360,000 compounds were called active. The sample holds actives, similar compounds and a random draw of the others, so the mix is not that of the screen. Rule as the data show it: active = inhibition above about 25%; inactive = the rest.

The target in this assay is Arf-GAP with SH3 domain, ANK repeat and PH domain-containing protein 1 (Homo sapiens) (UniProt Q9ULH1). The assay is described as follows: inhibitors of human ASAP1 ArfGAP activity, primary screen, biochemical, fluorescence polarization (AID 624377).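 Also: 0% = vehicle with enzyme and substrate and 100% = no enzyme.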 Conditions: ASAP1-stimulated ARF1 GTP hydrolysis, GDP FP detection; at 16.5 µM; stronger effect = higher value.
Chain of Arf-GAP with SH3 domain, ANK repeat and PH domain-containing protein 1 (Homo sapiens) (Q9ULH1 325-724 limits assumed): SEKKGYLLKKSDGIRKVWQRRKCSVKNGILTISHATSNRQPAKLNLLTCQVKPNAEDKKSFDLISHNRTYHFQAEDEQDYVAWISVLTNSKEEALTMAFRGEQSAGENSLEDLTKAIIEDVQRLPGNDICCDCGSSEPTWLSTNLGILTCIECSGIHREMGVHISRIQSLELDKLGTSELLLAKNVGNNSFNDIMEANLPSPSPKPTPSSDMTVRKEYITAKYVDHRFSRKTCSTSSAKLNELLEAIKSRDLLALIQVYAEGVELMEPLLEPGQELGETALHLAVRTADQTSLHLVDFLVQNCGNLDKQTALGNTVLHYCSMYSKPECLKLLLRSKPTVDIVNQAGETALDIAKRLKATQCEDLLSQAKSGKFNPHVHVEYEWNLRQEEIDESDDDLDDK
Turning to `COC(=O)[C@]12C[C@H](CC(=O)N3CCN(C(=O)C4CC4)CC3)C(=O)N(Cc3ccc4c(c3)OCO4)C1=C[C@H](C(C)(C)C)O[C@@H]2C`, the inhibition is -0.19% (inactive).
Consider `COC(=O)c1ccc(NCC(=O)c2ccccc2)cc1`, for which the inhibition is 24.7% (active).
The same measure for `COC(=O)C1=C(C)N(Cc2ccc(F)cc2)C(=S)NC1c1cccc(Cl)c1` (stereo unspecified): -11.5% (inactive); for `OC(CCl)CCl`: 12.1% (inactive); for `O=C1[C@@H](c2ccccc2)[C@@H](c2ccccc2)N1c1ccccc1`: -13% (inactive).
The value for `O=C(Nc1c(Cl)c(C2CC2)nn1-c1ccccc1)C(Cl)(Cl)Cl` was 6.91% (inactive); that for `CCOC(=O)c1ccc(Nc2cc3ccccc3c(=O)[nH]2)cc1` was 29.1% (active); that for `COc1cccc(-c2cc(CNC(=O)[C@@H](Cc3ccccc3)NC(=O)[C@H]3O[C@@H](n4cnc(C(N)=O)n4)[C@H](O)[C@@H]3O)no2)c1` was 0.63% (inactive).
In the case of `CN[C@H]1C[C@H]2c3[nH]c4c(-c5ccccc5)cccc4c3CCN2C(=O)[C@H]1[C@H](C)O`, the inhibition is -4.1% (inactive).
As to `COCCCNC(=O)C[C@H]1C[C@@]2(C(=O)OC)C(=C[C@H](C(C)(C)C)O[C@@H]2C)N(Cc2ccc3c(c2)OCO3)C1=O`, the inhibition was -0.04% (inactive).
The value for `CCn1c2ccccc2c2cc(NC(=O)COC(=O)c3cc(S(=O)(=O)N4CCCCC4)ccc3Cl)ccc21` was 0.3% (inactive); that for `CCOc1ccccc1C(=O)N1CCC[C@@H]1C(=O)N1CCC[C@H]1C(=O)NCc1ccccc1` was -4.19% (inactive).
The same measure for `Cc1ccccc1C(=O)N[C@H](C(=O)N1CCC[C@H]1C(=O)NCc1ccccc1)C(C)C`: -8.79% (inactive); for `COCc1cc(N2CCN(C(=O)OC(C)(C)C)C[C@@H]2C)ccc1N1CCN(Cc2ccccc2)[C@H](C)C1`: -0.13% (inactive).
For the compound `O=C(CSc1nnnn1-c1ccc(O)cc1)c1ccc(F)cc1`, the inhibition is 1.74% (inactive).
The value for `CC(=O)N(C1=C(Cl)C(=O)c2ccccc2C1=O)c1ccc(C(=O)O)cc1` was 29.4% (active).
The value for `COC(=O)C1=C(C)N(Cc2cccc(C(F)(F)F)c2)C(=NCc2ccccc2)NC1c1ccc(Cl)cc1` (stereo unspecified) was 8.8% (inactive); that for `COC(=O)c1c(-c2ccc(OC)cc2)c2c(c3c4ccccc4n(S(=O)(=O)c4ccc(C)cc4)c13)C(=O)N(C)C2` was 5.81% (inactive); that for `CC(=O)Nc1cccc(-c2cc(NC(C)=O)c3ncc(-c4ccccc4)n3c2)c1` was -3.7% (inactive).
The value for `COc1ccc(-c2ccccc2C2Cc3nnccc3CN2C(=O)Nc2ccccc2)cc1` (stereo unspecified) was -1.04% (inactive).
In the case of `N#Cc1cc([N+](=O)[O-])ccc1Oc1cccc(/C=N/NC(=O)c2ccc(Cl)cc2)c1`, the inhibition is 25.2% (active).
`CCCN1C(=O)c2[nH]nc(-c3ccccc3)c2C1c1ccccc1` (stereo unspecified): the inhibition is 0.41% (inactive).
The same measure for `CN(CCO)c1ccc(/C=N/Nc2nncc3ccccc23)cc1`: 4.89% (inactive).
Turning to `Nc1nc2c(ncn2[C@@H]2O[C@H](C(=O)N[C@H](Cc3ccccc3)C(=O)NCC3CCCCC3)[C@@H](O)[C@H]2O)c(=O)[nH]1`, the inhibition was 5.87% (inactive).
`O=C(NCc1ccccc1)[C@@H]1CCCN1C(=O)[C@@H](NS(=O)(=O)c1ccc(F)cc1F)C1CCCCC1`: the inhibition was -1.92% (inactive).
Regarding `COC(=O)C1=C(C)N(Cc2ccc(C(F)(F)F)cc2)C(=NCc2ccc(C(F)(F)F)cc2)NC1c1cccc(Cl)c1` (stereo unspecified), the inhibition was 1.4% (inactive).
Take `CC(=O)c1cccc(-c2cnc3c(NC=O)cc(-c4ccccc4Oc4ccccc4)cn23)c1`: the inhibition was -4.36% (inactive).
As for `CC(=O)c1ccc(S(=O)(=O)NCC2CCN(C(=O)C(=O)c3cccs3)CC2)cc1`, the inhibition is -0.29% (inactive).
Consider `COc1cccc(CNC(=O)[C@H]2CCCN2C(=O)[C@H]2CCCN2C(=O)C2CCCCC2)c1`, for which the inhibition is -4.66% (inactive).
The value for `CC(C)[C@H]1COCCS(=O)(=O)N1Cc1ccccc1-c1cccc2c1sc1ccccc12` was -8.72% (inactive); that for `O=CNc1cc(-c2ccc(C(=O)N3CCOCC3)cc2)cn2c(-c3ccc(F)cc3)cnc12` was 7.38% (inactive).

The record behind these values is PubChem BioAssay AID624377 (The Scripps Research Institute Molecular Screening Center, 2012).
